Screening results (PubChem BioAssay)
CHX counter = counter-screen for Shiga toxin inhibitors: cycloheximide protein synthesis inhibition. cell reporter, cycloheximide protein synthesis inhibition counterscreen. max response, %. 12% of 300,000 active. AID 2314; in the data active = max response mostly above about 13%, no sharp cut-off; inactive = mostly below about 14%; also: read at 38.3 µM for the half of the compounds with a filed dose; 0% is about no effect
FBPA Giardia inh = inhibitors of Giardia lamblia fructose-1,6-bisphosphate aldolase; Potency, µM (doses to about 59.6 µM), for the others: at the top dose activity, negative = inhibition, hits mostly inhibitors; purified Giardia FBPA; 0.71% of 290,000 active; A8B2U2; also: potency is read from the fitted curve at half-maximal effect; % is scaled to controls: 0 for no effect and ±100 for the full control effect; nearly all actives have a fitted effect of over 55% in size
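40 nM FBPA preincubated 10 min at RT with compound (up to 57.5 uM final), then substrate plus GAPDH/TPI/NAD/arsenate coupling and diaphorase/resazurin added. Fluorescence read after 20 min at RT, 525/598 nm.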
TbPYK inhibitor = T. brucei pyruvate kinase inhibition; Q57TT1; Potency, µM (top dose mostly 76.8 µM), inactives show at the highest dose activity, negative = inhibition, usual class: inhibitors; AID 624173; 0.12% of 410,000 active; TbPYK enzyme, Kinase-Glo Plus ATP luminescence, 45 min; also: potency is read from the fitted curve at half-maximal effect; % is scaled to controls: 0 for no effect and ±100 for the full control effect; nearly all actives have a fitted effect of over 50% in size
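Activity of T. brucei pyruvate kinase was followed by Kinase-Glo Plus luminescence after the enzyme reacted 45 min at room temperature with 130 uM ADP (final) and substrate. Test compounds were added before ADP at multiple concentrations.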
LmPK inh = blocks Leishmania mexicana pyruvate kinase activity. Q27686. purified LmPK, Kinase-Glo ATP luminescence, 1 h. Potency, µM (doses to about 57.5 µM), inactives show at the highest dose activity change, negative = inhibition, actives largely listed as inhibitors. 0.37% of 290,000 active. AID 1721; also: potency is read from the fitted curve at half-maximal effect; % is scaled to controls: 0 for no effect and ±100 for the full control effect
Target sequence (Q27686 whole entry, looked up): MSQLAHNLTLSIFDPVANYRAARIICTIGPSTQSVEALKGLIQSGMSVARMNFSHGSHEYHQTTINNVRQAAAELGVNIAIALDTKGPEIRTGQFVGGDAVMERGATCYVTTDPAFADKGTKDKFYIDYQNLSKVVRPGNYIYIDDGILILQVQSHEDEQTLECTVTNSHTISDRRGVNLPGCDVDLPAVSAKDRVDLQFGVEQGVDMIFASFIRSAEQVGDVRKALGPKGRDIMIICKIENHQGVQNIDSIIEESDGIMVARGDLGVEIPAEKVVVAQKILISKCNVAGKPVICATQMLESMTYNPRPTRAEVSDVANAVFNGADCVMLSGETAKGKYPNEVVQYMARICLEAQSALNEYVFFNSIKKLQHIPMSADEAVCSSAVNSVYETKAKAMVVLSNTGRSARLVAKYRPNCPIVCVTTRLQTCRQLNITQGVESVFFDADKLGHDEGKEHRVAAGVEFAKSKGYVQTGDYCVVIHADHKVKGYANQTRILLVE
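Kinase-Glo luminescence read after 1 h RT reaction of 0.1 nM LmPK with 0.5 mM PEP and 0.1 mM ADP. Activity scaled between uninhibited and enzyme-free controls.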
RE007 growth inh = less growth of the S. pombe RE007 Vpr strain; S. pombe RE007 Vpr strain, BacTiter-Glo ATP luminescence, 24 h; Potency, µM (top dose mostly 92.2 µM), inactives show top-dose activity change, negative = less growth, most hits filed as inhibitors; 0.21% of 360,000 active; AID 651644; active = well fitted falling curve with a large enough effect; inconclusive = small, poorly fitted or top-dose-only effect; inactive = no such curve, though single readings can be large or run the other way; also: potency is read from the fitted curve at half-maximal effect; % is scaled to controls: 0 for no effect and ±100 for the full control effect; nearly all actives have a fitted effect of over 50% in size
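Fission yeast strain RE007, carrying one chromosomally integrated HIV-1 vpr copy, was seeded at OD 0.01 in PMG+AL medium with 23 nL pinned compound. After 24 h at 30 °C and 99% humidity, viability was read by BacTiter-Glo luminescence.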
Shiga toxin inh = Shiga toxin inhibition | Vero cells, Shiga toxin protein synthesis inhibition reporter | inhibition, % at 38.7 µM | 9.2% of 290,000 active; in the data active = inhibition mostly above about 28%, no sharp cut-off; inactive = mostly below about 43%; also: 0% is about no effect
* marks the source's active call; other numbers are inactive results; ? = inconclusive; · = not tested or not shown; [ ] = another dose, or the depositor's remark. Only a selection was taken, and hits are over-represented in it overall. Unless noted, calls follow the shape of the dose curve; as a rule, active = well fitted curve in the direction sought with a large enough effect; inconclusive = small, poorly fitted or top-dose-only effect, or another doubt; inactive = no such curve, though single readings can be large; an effect the other way counts as inactive or inconclusive.

SMILES	CHX counter	FBPA Giardia inh	TbPYK inhibitor	LmPK inh	RE007 growth inh	Shiga toxin inh
COc1ccc(OCc2ccc(C(=O)N3CCOCC3)cc2)cc1	28*	-17%	-1%	-20%	5%	56*
N#Cc1cc(-c2ccccc2)oc1/N=C/c1ccccc1O	29*	-5%	-4%	-4%	-11%	18
Cc1nc(Nc2ccccc2)sc1-c1ccccc1	35*	-16%	-5%	-9%	35µM*	88*
Cc1cc(C(=O)Nc2cc(C)on2)on1	-3	-7%	-2%	0%	5%	16
Cc1nc2c(c(C)c1CCC(=O)NCc1ccc(F)cc1)c(=O)n(C)c(=O)n2C	·	·	-1%	·	·	·
CC(=O)OC[C@@H]1O[C@@H](O/N=C2/C[C@@H](O)[C@@H](O)[C@@H]3[C@H]4C(=O)N(c5ccc(F)cc5F)C(=O)[C@@H]4CC[C@@H]23)[C@H](OC(C)=O)[C@H](OC(C)=O)[C@@H]1OC(C)=O	·	4%[12.9 µM]	·	·	·	·
CCc1ccc(S(=O)(=O)Nc2cc(SCC(=O)O)c(O)c3ccccc23)cc1	9	4.5µM*	?	?	-17%	30*
CCOC(=O)c1c(C)[nH]c(CCC(=O)NCc2ccc(CC)cc2)c1C	·	·	-2%	·	·	·
CCOC(=O)c1[nH]c(C)c(CCC(=O)NCc2ccc(CC)cc2)c1C	·	·	2%	·	·	·
CCCCCCCCCc1ccc(O)cc1	·	-15%	·	·	·	·
CC(C)c1nnc(N2C(=O)c3oc4ccccc4c(=O)c3C2c2ccccc2F)s1 (centres undefined)	·	·	-5%	·	·	·
CSc1ccccc1NC(=O)c1cc(CC(C)C)on1	62*	0%	-5%	-11%	-9%	69*
O=C(Nc1ccccc1OCc1cc(=O)n2ccccc2n1)c1cccc(Br)c1	·	·	1%	·	·	·
Cc1ccc(CNC(=O)c2ccc(NC(=O)C3=CSCCO3)cc2)cc1	15	·	1%	-6%	2%	28*
CC(=O)c1cc(-c2ccccc2)n(CC(=O)Nc2ccc(C)cc2C)c1C	·	·	6%[15.4 µM]	·	·	·
O=C(Nc1ccc(NC(=O)c2ccc3c(c2)OCCO3)cc1)c1ccccc1	8	7%	4%	-7%	10%	23
Cc1ccc(NS(=O)(=O)c2cccc(C(=O)NNC(=O)c3cccn3C)c2)c(C)c1	24*	·	-3%	-2%	0%	32
O=C(Nc1ccccc1)c1ccc(-c2ccc([N+](=O)[O-])cc2)o1	31*	0%	-10%	5%	16%	69*
O=C(c1nc2ccccc2s1)N1CCSCC1	29*	4%	0%	-13%	-1%	135*
O=C1NC(=O)C(=Cc2ccc(SC3CCCCC3)o2)C(=O)N1	12	-11%	?	-8%	-11%	51*
CCOc1ccc(C(CC(=O)Nc2cc(C)c(Cl)cc2OC)N2Cc3ccccc3C2=O)cc1OC (centres undefined)	·	·	-6%	·	·	·
COc1cccc(-c2csc(N3CCN(C(=S)Nc4ccccc4C)CC3)n2)c1	18*	-5%	-3%	3%	1%	49*
O=S(=O)(NCCc1ccccc1)c1ccc(N2CCCCS2(=O)=O)cc1	·	·	1%	·	·	·
O=C1c2ccccc2C(=O)N1c1ccc(-c2nc3ccccc3o2)cc1	7	6%	·	2%	·	-18
CC(=O)c1cccc(OCc2cc(C(=O)N(C)CCc3cnn(C)c3)no2)c1	13	·	3%	-5%	6%	-8
SMILES	CHX counter	FBPA Giardia inh	TbPYK inhibitor	LmPK inh	RE007 growth inh	Shiga toxin inh
Cc1ccc(SCC(=O)N2N=CCC2c2ccccc2)cc1 (centres undefined)	24*	4%	1%	-1%	15%	67
CCOc1ccccc1NC(=O)Nc1nnc(N(C)Cc2ccccc2)s1	·	·	1%	·	·	·
CCC/C(=N\NC(=O)c1ccccc1C)c1ccccc1	9	5%	-7%	0%	-12%	1
Cc1ccc(C(=O)CC(=O)c2cccc(F)c2)c(O)c1	36*	-5%	3%	1%	-21%	77*
CC(C)[C@@H](CC(=O)N[C@@H]1CCCC[C@H]1C(=O)N[C@H](CC(=O)N[C@@H](CCC(=O)O)CC(=O)O)Cc1c[nH]c2ccccc12)NC(=O)C[C@H](Cc1ccccc1)NC(=O)[C@@H]1CNCC[C@H]1N	·	-18%	·	·	·	·
CC(C)C(=O)N1CCN(c2ccc(NC(=O)c3ccco3)cc2Cl)CC1	18	7%	-2%	6%	-10%	21
CCCc1c(C(=O)N/N=C/C(C)=C/c2ccco2)nnn1-c1nonc1N	2	·	1%	-4%	2%	-2
CSCC[C@H](N)C(=O)N[C@@H](CCC(=O)O)C(=O)N[C@H](C(=O)NCC(=O)N[C@@H](Cc1c[nH]c2ccccc12)C(=O)N[C@@H](Cc1ccc(O)cc1)C(=O)N[C@@H](CCCNC(=N)N)C(=O)N[C@@H](CO)C(=O)N1CCC[C@H]1C(=O)N[C@@H](Cc1ccccc1)C(=O)N[C@@H](CO)C(=O)N[C@@H](CCCNC(=N)N)C(=O)N[C@H](C(=O)N[C@H](C(=O)N[C@@H](Cc1cnc[nH]1)C(=O)N[C@@H](CC(C)C)C(=O)N[C@@H](Cc1ccc(O)cc1)C(=O)N[C@@H](CCCNC(=N)N)C(=O)N[C@@H](CC(N)=O)C(=O)NCC(=O)N[C@@H](CCCCN)C(=O)O)C(C)C)C(C)C)C(C)C	-4	8%	·	·	·	-4
CCCn1cc(S(=O)(=O)c2cccc(Cl)c2)c(=O)c2cc(F)c(N3CCN(CC)CC3)cc21	·	·	2%	·	·	·
CCCCCCc1ccc(-c2ncc(N)cn2)cc1	60*	0%	-1%	-1%	?	122*
N#Cc1ccc(/C=C/C(=O)c2cccnc2)cc1	-2	-6%	?	-4%	45µM*	-9
CCc1ccc(O)c(N=Cc2cccc(C)c2O)c1	27*	1%	-6%	-5%	?	47
O=C(OCc1cc(=O)n2nc(-c3cccs3)sc2n1)c1ccccc1Br	·	·	-4%	·	·	·
Cc1ccc(C(=O)Oc2oc(-c3ccco3)nc2C=Nc2ccc(Cl)cc2)cc1	36*	-4%	-24%	-6%	-16%	99*
CC(C)OC(=O)c1sc2nc(-c3ccccc3)ccc2c1N	66*	-4%	-7%	0%	-7%	144*
O=C1CC(c2cccs2)Sc2nc3ccccc3n21 (centres undefined)	45*	-1%	-11%	-15%	-24%	106*
c1ccc(-n2ncc3c(NCC4CCCO4)ncnc32)cc1 (centres undefined)	-2	1%	-2%	0%	3%	-4
c1ccc(-c2ccc(-c3ccccn3)nn2)nc1	11	?	·	14µM*	·	16
Nc1c(-c2ccc(Cl)cc2)cnn1-c1cc(C(F)(F)F)cc(C(F)(F)F)c1	-1	-5%	2%	-5%	8%	-9
COc1ccc(C2/C(=C(/O)c3ccc4c(c3)CC(C)O4)C(=O)C(=O)N2CCCN2CCOCC2)cc1 (centres undefined)	19*	-19%	1%	-1%	-4%	-1
CCOc1ccc(NC(=O)CSC2=Nc3ccccc3C3=NC(CCC(=O)NCc4cccs4)C(=O)N23)cc1 (centres undefined)	·	·	-10%	·	·	·
O=C(Nc1cccc2ccccc12)N1N=CCC1c1ccccc1 (centres undefined)	59*	-3%	-19%	9%	3%	109*
COc1cccc(Nc2ncc3nc(-c4ccccc4)c(=O)n(Cc4cccs4)c3n2)c1	·	1%	·	·	·	·
Nc1ccc(-c2cnc(-c3ccc(N)cc3)nc2)cc1	51*	-2%	-3%	1%	-22%	33
OC[C@@H]1O[C@H](O)[C@H](O)[C@@H](O)[C@@H]1O	-7	7%	·	·	·	11
CCn1ccc2c(OCC(=O)Nc3ccc(C(C)=O)cc3)cccc2c1=O	·	·	-2%	·	·	·
